Measurements as given in the supplement of paper PMC11732987, “Enantioselective OTUD7B fragment discovery through chemoproteomics screening and high-throughput optimisation” (Communications Chemistry, 2025).

Legend:
Experiment in all cases: log2 ratio of Biotin-Ahx-Ub-VS probe labelling (fragment/DMSO); higher = less target engagement (more negative = stronger competition), active = hit call of the paper (q ≤ 0.05, log2 ratio ≤ -1)
Conditions in all cases: compound concentration: 200 uM; treatment time: 3 h
USP16 = USP16 (UniProt Q9Y5T5)
USP16, sequence (Q9Y5T5 whole entry, looked up, the tested form may be a part): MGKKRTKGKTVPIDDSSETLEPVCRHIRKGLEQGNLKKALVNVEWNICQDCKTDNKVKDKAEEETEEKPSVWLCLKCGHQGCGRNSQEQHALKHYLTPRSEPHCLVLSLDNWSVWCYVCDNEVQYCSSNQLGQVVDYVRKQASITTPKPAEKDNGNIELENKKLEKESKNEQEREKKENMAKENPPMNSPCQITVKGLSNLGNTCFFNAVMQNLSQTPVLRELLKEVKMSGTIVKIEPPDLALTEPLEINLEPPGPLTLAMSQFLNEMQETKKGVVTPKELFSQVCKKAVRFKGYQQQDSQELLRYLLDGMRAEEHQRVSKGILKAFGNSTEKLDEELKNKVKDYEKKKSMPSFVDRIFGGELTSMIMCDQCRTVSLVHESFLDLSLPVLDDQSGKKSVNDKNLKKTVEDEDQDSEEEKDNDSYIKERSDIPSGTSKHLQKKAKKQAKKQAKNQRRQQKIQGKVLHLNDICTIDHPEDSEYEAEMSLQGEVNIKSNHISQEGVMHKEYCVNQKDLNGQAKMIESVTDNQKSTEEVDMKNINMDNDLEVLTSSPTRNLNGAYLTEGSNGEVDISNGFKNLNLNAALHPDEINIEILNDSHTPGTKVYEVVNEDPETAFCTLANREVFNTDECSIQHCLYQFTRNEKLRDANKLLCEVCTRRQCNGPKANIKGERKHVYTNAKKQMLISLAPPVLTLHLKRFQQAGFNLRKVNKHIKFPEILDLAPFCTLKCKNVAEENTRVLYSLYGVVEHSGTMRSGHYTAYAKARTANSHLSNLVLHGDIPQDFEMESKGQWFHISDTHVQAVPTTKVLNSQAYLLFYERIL
How it was run: (§1)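 Global-median-normalised Spectronaut label-free quantities were compared by unpaired t-test, and values are average log2 ratios of fragment over vehicle. Only proteins with ≥2 unique peptides were used. HEK293T lysate (495 µg per sample) was treated in triplicate with fragment at 200 µM or vehicle for 3 h and then with Biotin-Ahx-Ub-VS at 0.5 µM final for 1 h. Labelled DUBs were then NeutrAvidin-enriched, digested with LysC and trypsin, and run by diaPASEF LC-MS/MS.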

USP19 = biological target: T1, USP19 (UniProt O94966)
T1 sequence (whole entry): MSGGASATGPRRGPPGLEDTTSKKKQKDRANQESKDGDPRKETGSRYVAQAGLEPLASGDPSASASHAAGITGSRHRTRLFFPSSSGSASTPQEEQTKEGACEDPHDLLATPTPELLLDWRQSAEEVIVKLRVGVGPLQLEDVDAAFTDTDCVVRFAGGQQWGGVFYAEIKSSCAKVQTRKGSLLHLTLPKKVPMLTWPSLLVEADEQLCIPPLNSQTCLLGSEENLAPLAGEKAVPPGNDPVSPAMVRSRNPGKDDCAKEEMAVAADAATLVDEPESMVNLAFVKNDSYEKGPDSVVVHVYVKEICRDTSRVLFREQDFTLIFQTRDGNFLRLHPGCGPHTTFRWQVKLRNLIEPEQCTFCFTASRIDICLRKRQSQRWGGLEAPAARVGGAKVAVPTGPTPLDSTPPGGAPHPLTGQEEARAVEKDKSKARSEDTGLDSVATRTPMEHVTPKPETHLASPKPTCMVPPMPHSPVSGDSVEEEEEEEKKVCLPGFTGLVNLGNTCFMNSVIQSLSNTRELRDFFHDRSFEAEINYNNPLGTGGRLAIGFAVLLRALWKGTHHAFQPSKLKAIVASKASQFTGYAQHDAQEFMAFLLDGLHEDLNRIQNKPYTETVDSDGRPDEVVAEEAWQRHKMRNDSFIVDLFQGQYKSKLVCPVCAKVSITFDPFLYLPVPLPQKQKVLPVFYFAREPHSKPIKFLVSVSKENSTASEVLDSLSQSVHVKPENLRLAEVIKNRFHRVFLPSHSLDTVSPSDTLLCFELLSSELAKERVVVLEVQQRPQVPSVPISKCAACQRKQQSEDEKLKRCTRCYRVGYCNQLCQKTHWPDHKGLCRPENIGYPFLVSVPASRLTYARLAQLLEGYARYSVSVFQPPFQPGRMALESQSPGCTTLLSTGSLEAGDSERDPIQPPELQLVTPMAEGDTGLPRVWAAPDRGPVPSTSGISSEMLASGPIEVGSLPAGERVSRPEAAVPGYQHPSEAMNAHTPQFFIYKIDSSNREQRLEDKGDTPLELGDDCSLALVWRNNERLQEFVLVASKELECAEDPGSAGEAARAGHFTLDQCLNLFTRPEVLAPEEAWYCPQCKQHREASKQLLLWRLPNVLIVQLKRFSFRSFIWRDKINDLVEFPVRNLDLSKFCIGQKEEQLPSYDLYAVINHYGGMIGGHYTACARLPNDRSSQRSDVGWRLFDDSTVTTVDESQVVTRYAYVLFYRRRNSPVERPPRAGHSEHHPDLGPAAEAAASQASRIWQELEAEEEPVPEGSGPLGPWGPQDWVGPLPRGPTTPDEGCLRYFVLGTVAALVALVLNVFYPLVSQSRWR
How it was run: as §1

USP24 = USP24 (UniProt Q9UPU5)
USP24, sequence (Q9UPU5 whole entry): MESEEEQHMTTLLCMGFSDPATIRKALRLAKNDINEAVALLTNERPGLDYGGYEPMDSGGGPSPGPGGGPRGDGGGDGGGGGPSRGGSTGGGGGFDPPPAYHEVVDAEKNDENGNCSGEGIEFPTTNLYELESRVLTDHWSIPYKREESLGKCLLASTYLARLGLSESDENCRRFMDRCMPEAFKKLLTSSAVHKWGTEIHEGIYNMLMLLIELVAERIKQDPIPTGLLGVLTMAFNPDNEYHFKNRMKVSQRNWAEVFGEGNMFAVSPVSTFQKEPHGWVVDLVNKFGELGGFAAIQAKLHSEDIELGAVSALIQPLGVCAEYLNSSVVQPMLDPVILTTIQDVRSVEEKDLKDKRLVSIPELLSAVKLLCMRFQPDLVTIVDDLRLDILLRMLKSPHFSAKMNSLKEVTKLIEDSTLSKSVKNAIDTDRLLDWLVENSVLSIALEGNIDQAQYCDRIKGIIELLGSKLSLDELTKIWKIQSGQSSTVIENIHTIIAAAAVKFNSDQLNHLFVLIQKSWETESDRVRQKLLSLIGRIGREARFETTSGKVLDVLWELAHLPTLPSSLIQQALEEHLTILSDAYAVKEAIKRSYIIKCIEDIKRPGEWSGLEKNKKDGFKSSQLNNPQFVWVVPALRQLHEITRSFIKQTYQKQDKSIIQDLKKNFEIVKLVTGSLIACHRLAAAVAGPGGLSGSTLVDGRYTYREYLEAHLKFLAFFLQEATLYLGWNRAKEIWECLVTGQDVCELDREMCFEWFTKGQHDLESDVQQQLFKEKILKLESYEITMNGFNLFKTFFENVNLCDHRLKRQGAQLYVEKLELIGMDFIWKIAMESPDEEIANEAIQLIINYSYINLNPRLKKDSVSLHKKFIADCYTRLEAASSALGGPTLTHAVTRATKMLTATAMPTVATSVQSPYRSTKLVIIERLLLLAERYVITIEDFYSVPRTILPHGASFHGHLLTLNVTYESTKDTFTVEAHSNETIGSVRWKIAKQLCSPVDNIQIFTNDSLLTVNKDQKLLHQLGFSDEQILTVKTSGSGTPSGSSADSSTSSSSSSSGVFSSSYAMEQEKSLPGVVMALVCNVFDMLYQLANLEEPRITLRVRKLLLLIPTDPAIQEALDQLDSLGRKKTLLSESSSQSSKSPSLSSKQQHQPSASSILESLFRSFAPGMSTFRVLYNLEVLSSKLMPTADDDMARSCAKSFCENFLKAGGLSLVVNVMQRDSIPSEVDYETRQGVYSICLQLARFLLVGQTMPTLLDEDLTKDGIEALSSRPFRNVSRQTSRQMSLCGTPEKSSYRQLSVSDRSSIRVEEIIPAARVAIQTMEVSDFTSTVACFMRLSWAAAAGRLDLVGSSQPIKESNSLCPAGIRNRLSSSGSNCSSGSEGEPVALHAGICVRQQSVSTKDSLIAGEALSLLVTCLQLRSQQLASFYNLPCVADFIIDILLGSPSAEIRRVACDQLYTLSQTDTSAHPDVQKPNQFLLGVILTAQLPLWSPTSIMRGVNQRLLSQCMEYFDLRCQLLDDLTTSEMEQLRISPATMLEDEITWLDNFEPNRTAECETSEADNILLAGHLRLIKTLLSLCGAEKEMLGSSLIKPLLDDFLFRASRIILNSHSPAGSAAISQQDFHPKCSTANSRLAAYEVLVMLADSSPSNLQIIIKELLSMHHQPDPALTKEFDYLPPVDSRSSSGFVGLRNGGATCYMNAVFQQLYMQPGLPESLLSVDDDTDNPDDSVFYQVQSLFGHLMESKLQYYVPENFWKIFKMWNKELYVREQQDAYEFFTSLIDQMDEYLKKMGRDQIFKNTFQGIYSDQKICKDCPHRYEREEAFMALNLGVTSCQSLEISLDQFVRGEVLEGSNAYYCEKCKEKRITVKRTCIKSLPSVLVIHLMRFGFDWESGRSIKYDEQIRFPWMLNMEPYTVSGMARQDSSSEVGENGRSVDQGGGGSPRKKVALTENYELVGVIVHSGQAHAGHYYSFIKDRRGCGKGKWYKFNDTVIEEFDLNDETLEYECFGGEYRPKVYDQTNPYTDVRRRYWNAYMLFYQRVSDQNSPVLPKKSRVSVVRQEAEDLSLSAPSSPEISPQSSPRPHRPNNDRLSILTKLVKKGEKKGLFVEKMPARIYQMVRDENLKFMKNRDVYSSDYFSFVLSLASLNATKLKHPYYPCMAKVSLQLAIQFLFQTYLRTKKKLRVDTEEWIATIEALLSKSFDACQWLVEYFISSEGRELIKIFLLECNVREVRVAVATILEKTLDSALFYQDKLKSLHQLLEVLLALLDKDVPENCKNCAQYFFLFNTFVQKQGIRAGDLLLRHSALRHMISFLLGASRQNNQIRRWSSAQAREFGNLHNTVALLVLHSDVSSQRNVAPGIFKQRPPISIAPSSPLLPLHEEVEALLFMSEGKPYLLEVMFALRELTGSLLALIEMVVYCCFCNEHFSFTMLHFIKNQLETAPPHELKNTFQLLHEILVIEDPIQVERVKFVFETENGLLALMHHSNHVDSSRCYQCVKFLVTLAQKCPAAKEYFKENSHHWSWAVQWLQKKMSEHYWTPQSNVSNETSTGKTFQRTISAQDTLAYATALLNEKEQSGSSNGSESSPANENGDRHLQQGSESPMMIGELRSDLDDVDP
How it was run: as §1

USP25 = biological target: T2, USP25 (UniProt Q9UHP3)
T2 sequence (whole entry): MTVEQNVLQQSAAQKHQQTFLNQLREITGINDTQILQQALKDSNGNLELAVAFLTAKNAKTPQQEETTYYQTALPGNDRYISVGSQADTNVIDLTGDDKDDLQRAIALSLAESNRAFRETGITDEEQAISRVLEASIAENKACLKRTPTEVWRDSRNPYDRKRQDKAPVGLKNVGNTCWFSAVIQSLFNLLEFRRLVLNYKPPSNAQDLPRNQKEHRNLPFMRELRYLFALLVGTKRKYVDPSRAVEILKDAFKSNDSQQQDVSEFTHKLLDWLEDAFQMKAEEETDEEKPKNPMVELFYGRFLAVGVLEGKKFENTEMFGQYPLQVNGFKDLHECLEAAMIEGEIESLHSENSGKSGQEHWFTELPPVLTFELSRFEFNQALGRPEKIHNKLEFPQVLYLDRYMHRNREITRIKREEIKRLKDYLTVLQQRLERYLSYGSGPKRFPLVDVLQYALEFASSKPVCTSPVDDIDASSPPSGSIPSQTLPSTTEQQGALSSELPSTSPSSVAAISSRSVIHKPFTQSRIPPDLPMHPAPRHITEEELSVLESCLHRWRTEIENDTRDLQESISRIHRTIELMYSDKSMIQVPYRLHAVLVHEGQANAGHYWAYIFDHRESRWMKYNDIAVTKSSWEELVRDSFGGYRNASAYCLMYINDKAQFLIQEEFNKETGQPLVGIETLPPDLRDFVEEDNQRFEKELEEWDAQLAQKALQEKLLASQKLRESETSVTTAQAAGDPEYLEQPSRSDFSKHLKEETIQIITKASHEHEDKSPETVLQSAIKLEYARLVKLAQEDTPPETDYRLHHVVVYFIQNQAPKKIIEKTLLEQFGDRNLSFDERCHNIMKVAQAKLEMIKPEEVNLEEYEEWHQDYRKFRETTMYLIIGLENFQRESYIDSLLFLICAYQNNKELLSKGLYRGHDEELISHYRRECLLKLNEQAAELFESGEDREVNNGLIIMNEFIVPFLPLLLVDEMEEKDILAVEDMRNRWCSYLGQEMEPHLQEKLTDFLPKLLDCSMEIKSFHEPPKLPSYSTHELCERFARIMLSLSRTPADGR
How it was run: as §1

USP28 = biological target: T3, USP28 (UniProt Q96RU2)
T3 sequence (whole entry): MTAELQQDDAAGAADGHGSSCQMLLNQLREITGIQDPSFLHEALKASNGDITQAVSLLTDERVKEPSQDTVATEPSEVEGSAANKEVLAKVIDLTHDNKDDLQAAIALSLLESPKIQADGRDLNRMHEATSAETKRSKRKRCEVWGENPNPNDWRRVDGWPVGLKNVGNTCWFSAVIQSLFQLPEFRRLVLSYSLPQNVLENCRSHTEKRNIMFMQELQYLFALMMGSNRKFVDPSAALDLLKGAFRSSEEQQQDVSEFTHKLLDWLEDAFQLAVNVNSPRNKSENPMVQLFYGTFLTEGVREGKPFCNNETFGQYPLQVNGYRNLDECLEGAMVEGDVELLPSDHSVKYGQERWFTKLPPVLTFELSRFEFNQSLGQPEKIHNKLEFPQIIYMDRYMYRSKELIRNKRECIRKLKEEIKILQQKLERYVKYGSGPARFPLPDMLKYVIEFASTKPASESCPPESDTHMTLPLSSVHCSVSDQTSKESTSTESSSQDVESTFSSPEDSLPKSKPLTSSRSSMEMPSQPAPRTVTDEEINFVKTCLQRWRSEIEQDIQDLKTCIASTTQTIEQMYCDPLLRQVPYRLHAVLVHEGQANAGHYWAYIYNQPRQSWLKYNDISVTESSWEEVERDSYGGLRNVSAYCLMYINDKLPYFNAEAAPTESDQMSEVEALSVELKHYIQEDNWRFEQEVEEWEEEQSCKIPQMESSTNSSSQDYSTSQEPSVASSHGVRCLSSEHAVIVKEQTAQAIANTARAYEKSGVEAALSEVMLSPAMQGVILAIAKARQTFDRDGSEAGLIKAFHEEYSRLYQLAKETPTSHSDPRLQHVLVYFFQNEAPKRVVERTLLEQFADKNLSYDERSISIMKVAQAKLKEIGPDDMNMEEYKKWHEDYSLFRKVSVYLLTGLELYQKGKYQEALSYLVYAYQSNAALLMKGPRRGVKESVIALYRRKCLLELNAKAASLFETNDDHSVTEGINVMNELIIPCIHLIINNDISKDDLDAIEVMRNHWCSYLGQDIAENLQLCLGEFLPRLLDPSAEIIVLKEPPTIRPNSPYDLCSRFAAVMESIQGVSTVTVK
How it was run: as §1

Measured: log2 ratio of Biotin-Ahx-Ub-VS probe labelling

NC(=O)C1CCCCN1C(=O)CCl (stereo not given)
inactive: USP16 0.0843 | USP19 -0.231 | USP24 -0.241 | USP25 -0.267 | USP28 -0.652
